In PubChem BioAssay (NCATS):
Results filed as inconclusive are left out. Activity calls are given as the source filed them. The call rests on the fitted dose curve; in most records, active means well fitted cell-killing curve with a large enough effect; inconclusive means small, poorly fitted or top-dose-only effect, or effect the other way; inactive means flat fitted curve, though single readings scatter.

What was measured:
Assay in all cases: Primary qHTS to identify gynecologic anti-cancer compounds using libraries of approved drugs and bioactive compounds (AID 1345084); further: nearly all actives have a fitted effect of over 55% in size
[1] = test system: C33A; details: Gynecologic cancer cell panel viability, ATPlite luminescence, 48 h; series mostly up to 57.5 µM
Method in brief: (§1)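 Cytotoxicity screen measuring ATP content by luciferase luminescence. Each compound is applied at five concentrations for 48 h at 37 C with 5% CO2.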

[2] = test system: CASKI; details: Gynecologic cancer cell panel viability, ATPlite luminescence, 48 h; series mostly up to 57.5 µM
Method in brief: as §1

[3] = test system: Es-2; details: Gynecologic cancer cell panel viability, ATPlite luminescence, 48 h; series mostly up to 57.5 µM
Method in brief: as §1

[4] = test system: HeLa; details: Gynecologic cancer cell panel viability, ATPlite luminescence, 48 h; series mostly up to 57.5 µM
Method in brief: as §1

[5] = test system: OV90; details: Gynecologic cancer cell panel viability, ATPlite luminescence, 48 h; series mostly up to 57.5 µM
Method in brief: as §1

[6] = test system: PA-1; details: Gynecologic cancer cell panel viability, ATPlite luminescence, 48 h; series mostly up to 57.5 µM
Method in brief: as §1

[7] = test system: SKOV3; details: Gynecologic cancer cell panel viability, ATPlite luminescence, 48 h; series mostly up to 57.5 µM
Method in brief: as §1

[8] = test system: Tov112D; details: Gynecologic cancer cell panel viability, ATPlite luminescence, 48 h; series mostly up to 57.5 µM
Method in brief: as §1

[9] = test system: Hek293T; details: Gynecologic cancer cell panel viability, ATPlite luminescence, 48 h, control line for the selectivity index; series mostly up to 57.5 µM
Method in brief: as §1

[10] = test system: Tov-21-G; details: Gynecologic cancer cell panel viability, ATPlite luminescence, 48 h; series mostly up to 57.5 µM
Method in brief: as §1

[11] = test system: JEG-3; details: Gynecologic cancer cell panel viability, ATPlite luminescence, 48 h; series mostly up to 57.5 µM
Method in brief: as §1

Measured: Potency
Potency means the concentration at half of the fitted maximal effect.

Cn1sc(=O)n(Cc2ccccc2)c1=O
inactive: [1] | [2] | [3] | [4] | [5] | [6] | [7] | [8]

C/C1=C/CCC2=CC(OC2=O)C(C)(C)/C=C/C1=O (centres undefined)
active: [1] 10 µM | [2] 6.31 µM | [3] 8.91 µM | [9] 12.6 µM | [6] 8.91 µM | [7] 12.6 µM | [10] 8.91 µM | [8] 20 µM

CCn1c(-c2nonc2N)nc2c(C#CCO)ncc(OCCCN)c21
active: [2] 25.1 µM
inactive: [1] | [3] | [4] | [10]

COc1ccc(N(C(=O)Nc2c(C)cccc2C)c2cc(Nc3ccc(N4CCN(C)CC4)cc3)ncn2)c(OC)c1
active: [7] 25.1 µM | [10] 12.6 µM
inactive: [1] | [2] | [3] | [4] | [11] | [8]

O=C(NCCCNC(=O)c1ccc[nH]c1=O)c1cc(-c2ccccc2)on1
active: [6] 8.91 µM
inactive: [1] | [2] | [7] | [8]

CC1CCC/C=C/C(=O)c2c(O)cc(O)cc2CC(=O)O1 (centres undefined)
active: [1] 11.2 µM | [9] 14.1 µM | [11] 14.1 µM | [6] 5.62 µM | [7] 22.4 µM
inactive: [2]

Cn1c(CO)c(-c2ccccc2)c2cc([N+](=O)[O-])ccc21
inactive: [1] | [2] | [3] | [9] | [11] | [5] | [6] | [10] | [8]

C=C1C(=O)OC2/C=C(\C)CC/C=C(\C)CC(OC(C)=O)C12 (centres undefined)
inactive: [1] | [2] | [4] | [9] | [11] | [5] | [10] | [8]

CCOc1ccc(Cc2nc(-c3c(C)nc4ccccn34)cs2)cc1
active: [1] 0.355 µM | [3] 0.0891 µM

COc1cc(F)c(F)c(Nc2ccc(I)cc2F)c1NS(=O)(=O)C1(CC(O)CO)CC1 (centres undefined)
inactive: [1] | [2] | [4] | [9] | [11] | [6] | [8]

CC(C)C[C@H](C(=O)O)c1cc(-c2ccc(C(F)(F)F)cc2)cc(-c2ccc(C(F)(F)F)cc2)c1
inactive: [1] | [2] | [3] | [11] | [7] | [10] | [8]

CCn1c2ccccc2c2cc(Nc3ccnc(NCCCN4CCOCC4)n3)ccc21
inactive: [1] | [2] | [4] | [10] | [8]

CC(=O)Nc1nc(C)c(-c2nc(N3CCCC(O)C3)no2)s1 (centres undefined)
inactive: [1] | [3] | [8]

Cc1c(OCc2cccc(-c3ccc(C(=O)O)cc3)c2)cc2c(c1C)C(=O)C(C1CCCC1)C2 (centres undefined)
inactive: [1] | [3] | [4] | [9] | [11] | [5] | [6] | [10] | [8]

CCCC(CCC)C(=O)Nc1ccn([C@@H]2O[C@H](CO)[C@@H](O)C2(F)F)c(=O)n1
inactive: [1] | [4] | [9] | [11]
active: [8] 10 µM

Cc1noc(C)c1-c1cc(O)cc(C(O)c2ccccc2)c1 (centres undefined)
active: [7] 15.8 µM
inactive: [1] | [9] | [11] | [5] | [10] | [8]

N#Cc1ccc(O[C@@H]2c3ccccc3C[C@H]2N2CCC[C@@H](N)C2)c(Cl)c1
inactive: [1] | [4] | [9] | [11] | [5] | [6] | [8]

Fc1ccc(-c2nc(C3CCNCC3)sc2-c2ccnc(NC3CC3)n2)cc1
inactive: [1] | [9] | [5] | [8]

CC(C)n1cnc2c(-c3cnc(N)nc3)nc(N3CCOCC3)nc21
active: [9] 1.12 µM | [7] 1.26 µM
inactive: [1] | [11]

C/C=C(\C)C(=O)O[C@H]1C=C(CO)C(=O)[C@H](OC(C)=O)[C@H]1C(C)C
inactive: [4] | [5] | [8]
active: [1] 12.6 µM

CC(C)(C)Sc1c(CC(C)(C)C(=O)O)n(Cc2ccc(Cl)cc2)c2ccc(OCc3ccc4ccccc4n3)cc12
inactive: [1] | [3] | [4] | [9] | [11] | [5] | [6] | [10] | [8]

O=C(NCCCCCCCCNC(=O)C(Cl)Cl)C(Cl)Cl
inactive: [1] | [3] | [4] | [9] | [11] | [6] | [10] | [8]

Nc1nc(NC2CC2)cc(-c2cccc(Cl)c2Cl)n1
active: [4] 20 µM | [6] 28.2 µM | [7] 14.1 µM | [8] 12.6 µM
inactive: [1] | [5]

Cn1ncc(Cl)c1-c1cc(C(=O)N[C@H](CN)Cc2cccc(F)c2)sc1Cl
active: [1] 11.2 µM | [9] 2.82 µM | [6] 25.1 µM | [7] 14.1 µM | [10] 1.58 µM
